# Results reported in the supplement of paper PMC11417369.
# ± gives the standard deviation of the averaged measurements. The full ranking holds about 25,000 sequences; the median of “ln(normalized median fluorescence intensity)” is about 8.6, and the highest 2% start at about 10. What follows is part of a selection rich in the highest values, with near analogues and random picks from the rest.
# Tested on: PfAP2-EXP AP2 domain (GST-tagged)
# Test: gcPBM binding intensity (ln(normalized median fluorescence intensity)); higher = stronger DNA binding
# How it was run: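 After 1 h on an Agilent 4 × 180k array of primer-extended double-stranded 36-bp intergenic genomic probes and negative controls, bound GST-tagged P. falciparum DNA-binding domains were detected with Alexa488 anti-GST antibody and scanned at 488 nm. The domains had been expressed in E. coli, and binding took place in 1× PBS with 1% milk, 0.2 mg/ml BSA, 0.5% salmon testes DNA and 0.03% Triton X-100. Binding intensity is the highest Masliner-normalised natural-log median intensity across replicate spots of either probe orientation.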
row,Sequence,gcPBM binding intensity (ln)
1,ATATATATATATATATGTACACATAAAAAGAAAGAA [XGTACX_site1603],10.2 ± 0.21
2,TATATAAATATACACCCACACACATATATATATATA [CACACA_site9247],10.2 ± 0.26
3,AGATTTAAATATCATACACACTTTATCTATAATACA [CACACA_site6581],8.32 ± 0.4
4,AAGAAAAAAAAAAAAACACACATATATATATATATA [CACACA_site2027],10.2 ± 0.13
5,TAAATTAATAAAAAGTGTACATAATATACATATATA [XGTACX_site8604],8.62 ± 0.33
6,TGCAATTGTAAAGGCGCACACATATATATATATATA [CACACA_site4894],10.1 ± 0.34
7,ATATATATATATATATGTACTGAATAAAGAACAAAA [XGTACX_site5400],10.1 ± 0.42
8,AATCAATAAATAAAAACATGCATATATATATATATA [TGCATGCA_site438],10.3 ± 0.47
9,AGGATATGCAGACACACACACATATAGATTTATATA [CACACA_site7100],8.41 ± 0.48
10,CTGAAGAAACTACAACGTACAAAATATGTATATATT [XGTACX_site3779],8.55 ± 0.4
11,AAACATATAAACATATGTACATATAAACATATATAC [XGTACX_site5026],8.64 ± 0.33
12,TATTTATGTTCATATAAACACACGTAAAATTCAAGG [CACACA_site1538],8.62 ± 0.39
13,CTATATATATATTTCAGTACATATTAAGAATATATA [XGTACX_site4860],8.31 ± 0.38
14,CATATTTTTTCTTAAACACACACATATATATATATA [CACACA_site8920],10.1 ± 0.41
15,TGAACAATATATAATAGTACATATTTATTTTTTTCT [XGTACX_site4256],8.13 ± 0.2
16,CAACATTTGAAACACACACACATACAAACAAACAAA [CACACA_site3306],8.89 ± 0.47
17,TTTTTTATTTTAAAAACATGCATAAAATATAATAGT [TGCATGCA_site762],8.94 ± 0.42
18,TATACAGACAGACACACACACATATATATATATATA [CACACA_site1734],10.1 ± 0.42
19,TTTTAAACAGGACACACACACATATAGATTTATATA [CACACA_site6560],8.69 ± 0.4
20,TAAATAAATAAAAAAACACACATATAAATATAAATA [CACACA_site7815],8.56 ± 0.4
21,TGCTTTTATTTCTTCACACATATGTAAAAAAAAGAA [CACACA_site5906],8.76 ± 0.42
22,ATATATATATATATATGTACATATTTTTGTTTGATG [XGTACX_site51],10.2 ± 0.81
23,TCATACATGTATATGTGTACATATAATGTATATTCC [XGTACX_site6082],8.3 ± 0.3

row,Sequence,gcPBM binding intensity (ln)
1,GTTAATATACTTAATACACACACGAATATATATAAA [CACACA_site1181],8.69 ± 0.35
2,ACATAAATAAATTAATGTACATATATATTTGTATAT [XGTACX_site3160],8.36 ± 0.28
3,AAAAAAAAATTAAAATGTACACATAAAAAAAAAAAA [XGTACX_site794],8.64 ± 0.42
4,TTCTATATATTTGGAAGTACATTATATTTATTTTTT [XGTACX_site3172],8.44 ± 0.33
5,TAACTTCAAAAATCTTGTACATAAATATATAAAACA [XGTACX_site8574],8.53 ± 0.44
6,AAAAAAAAAAAAAAAACACACATACACCCCCACCCA [CACACA_site9117],10.4 ± 0.3
7,AAAAAAAAAAAACATACACACATACATACATATATA [CACACA_site8222],8.48 ± 0.4
8,TTTTTTTTTTTTAATACACACATATTTATATTTATT [CACACA_site7802],8.44 ± 0.3
9,TATATACATAAAATTTGTACATATATATATATATAT [XGTACX_site3214],10.1 ± 0.51
10,TCATAAAAGATTAAGTGTACATGTGCTACTCTTATA [XGTACX_site6255],8.34 ± 0.25
11,AATACGAAGGATAAGAGTACTAATTAAATAAATGAA [XGTACX_site523],8.96 ± 0.28
12,AAAAGCACAAAAAATACACACACAAAAAATAAAAAA [CACACA_site8545],8.5 ± 0.57
13,AAGATGGTAAAGAATTGTACGCGCATATATATATTT [XGTACX_site3904],9.69 ± 0.42
14,TATAAAATAAATAACAAAAAAAATAAAATAAAAATA [TGCATGCA_negctrl_site297],8.47 ± 0.47
15,GTATATATATATTTATGTACTTACCTACATAATTAT [XGTACX_site4435],8.84 ± 0.24
16,CAACAAAAGTTATTTACACACAAAAGGCAAGGAAAT [CACACA_site7013],8.94 ± 0.47
17,AAGTACATACATAAAACACACACATATATATATATA [CACACA_site8541],10.2 ± 0.17
18,ATATATTTCATTTTTGTACACACAACGTTGGAGGGT [CACACA_site8999],8.84 ± 0.39
19,AAACCTTTAGAAAATCGTACAAAACATAACCACCTA [XGTACX_site1098],8.81 ± 0.61
20,TTTCTTTTACATATTTGTACATATATAAATTTATAT [XGTACX_site1787],8.91 ± 0.35
21,TAATCATAAAAAAATACACACATATATAATATATAT [CACACA_site1983],8.51 ± 0.3
22,AAAAAATGTTAAAAAAGTACTTTCTTTATTTAATAA [XGTACX_site2908],8.07 ± 0.4
23,AAATGCGCCATGTGTACACATATATATATATATATA [CACACA_site4649],10.3 ± 0.33
